Records with an inconclusive call do not appear. Entries that show only a call come without a potency. Activity calls are given as the source filed them. Calls come from the whole dose curve; as a rule, active = well fitted cell-killing curve with a large enough effect; inconclusive = small, poorly fitted or top-dose-only effect; inactive = flat fitted curve, though single readings scatter.
Potency is the fitted concentration of half-maximal effect.

This assay is described as follows: Cell Viability - SH-SY5Y (AID 544). Note: nearly all actives have a fitted effect of over 55% in size. The note with it: SH-SY5Y neuroblastoma cell viability; viability change, negative = cytotoxic: at 92.2 µM (top of the series). An excerpt: NIH Chemical Genomics Center [NCGC]
NIH Molecular Libraries Screening Centers Network [MLSCN]
National Institutes of Environmental Health Sciences [NIEHS]
National Toxicology Program [NTP]
We have developed a 1536-well cell-based assay for quantitative high throughput screening (qHTS) against a number of cell lines to determine in vitro cytotoxicity of small molecules. This particular assay uses the SH-SY5Y cell line which is derived from human neuroblastoma.
NCGC Assay Protocol Summary:
The CellTiter-Glo luminescent cell viability assay (Promega) is a homogeneous method to measure the number of viable cells in culture. The end point readout of this assay is based on quantitation of intracellular ATP, an indicator of metabolic activity, using the luciferase reaction. Luciferase catalyzes the oxidation of beetle Luciferin to oxyluciferin and light in the presence of ATP. The luminescent signal is proportional to amount of ATP present.
Using the CellTiter-Glo luminescent cell viability assay, the amount of cellular ATP was measured in the SH-SY5Y cell line with complete culture medium following compound treatment for 40 hours. The assay was performed in opaque white Kalypsys 1536-well plates. In the screen, tamoxifen and doxorubicin were used as positive controls. Library compounds were measured for their ability to cause acute toxicity in the cell line, as reflected by a decrease in intracellular ATP levels, in a concentration-dependent manner. […] AC50 values were determined from concentration-response data modeled with the standard Hill equation.
qHTS protocol for CellTiter Glo SH-SY5Y cellular assay
[Step] [Parameter] [Value] [Description]
1. Reagent; 5 uL; 1500 SH-SY5Y cells/well
2. Time; 5 hr; 37 °C incubation
4. Controls; 23 nL; Tamoxifen 0.34 uM to 100 uM & Doxorubicin 0.02 nM to 100 uM
5. Time; 40 hr; 37 °C incubation
6. Reagent; 5 uL; CellTiter Glo reagent
7. Time; 20 min; Room Temperature
8. Detection; Luminescence; Viewlux plate reader
Keywords: cell viability, cytotoxicity, SH-SY5Y cell line, luminescence, NTPHTS, NTPHTS_NCGC, NIEHS, EPA, DSSTox, MLSMR, MLSCN, NIH Roadmap, qHTS, NCGC
For `O=C(O)/C=C\C(=O)O`, the Potency result is “inactive”.
Consider `CC1(C)S[C@@H]2[C@H](NC(=O)[C@H](N)c3ccccc3)C(=O)N2[C@H]1C(=O)O`, for which the Potency result was “inactive”.
Same read-out and setting: the same measure for `Nc1ccc([N+](=O)[O-])cc1O`: “inactive”; for `O=c1cc(-c2ccccc2)oc2ccccc12`: “inactive”; for `CN(C)CCC(c1ccc(Cl)cc1)c1ccccn1` (stereo not drawn): “inactive”.
Consider `Oc1ccccc1O`, for which the Potency is 10 µM (active).
On to `CN1CCC[C@H]1c1cccnc1`, for which the Potency entry is “inactive”.
With `C#C[C@]1(O)CC[C@H]2[C@@H]3CCc4cc(O)ccc4[C@H]3CC[C@@]21C`, the Potency is 31.6 µM (active).
On to `CC(C)NCC(O)COc1cccc2ccccc12` (stereo not drawn), for which the Potency result is “inactive”.
Consider `Nc1ccc(O)c(C(=O)O)c1`, for which the Potency entry is “inactive”.
In the case of `COc1cc(/C=C/C(=O)CC(=O)/C=C/c2ccc(O)c(OC)c2)ccc1O`, the Potency was 31.6 µM (active).
With `N=C1N=C(N)c2cc3ccccc3cc21`, the viability change, negative = cytotoxic was -99% (active).
Regarding `CCCCCCCCCCCCCCCCCC(=O)O`, the Potency result was “inactive”.
Turning to `CCCOC(=O)c1ccc(O)cc1`, the Potency entry was “inactive”.
In the case of `CN(C)c1ccc(C(=C2C=CC(=[N+](C)C)C=C2)c2ccccc2)cc1`, the Potency was 0.1 µM (active).
As to `c1cnc2c(c1)ccc1cccnc12`, the Potency is 5.01 µM (active).
In the case of `S=c1[nH]c2ccccc2s1`, the Potency result was “inactive”.
For the molecule `c1ccc2sc(SSc3nc4ccccc4s3)nc2c1`, the Potency result is “inactive”.

(Values after PubChem BioAssay (NCATS).)
